# Test results as given in PubChem BioAssay (Tox21).
# Inconclusive results are not listed. Entries that show only a call come without a potency. Unmarked numbers belong to inactive results. Activity calls are given as the source filed them. Calls follow the shape of the dose curve; as a rule, active = well fitted curve in the direction sought with a large enough effect in the repeat runs; inconclusive = weak or mixed curves; inactive = no such curve, though single readings can be large; an effect the other way counts as inactive or inconclusive.
# Tests used:
# [1] = target: Cytochrome P450 2C19 (Homo sapiens) (UniProt P33261); assay: Cytochrome P450 Family 2 Subfamily C Member 19 (CYP2C19) small molecule antagonists: luciferase reporter qHTS assay (AID 1671197); also: nearly all actives have a fitted effect of over 65% in size; also: potency is read from the fitted curve at half-maximal effect; as to activity change, negative = inhibition: series mostly up to about 120 µM
# Cytochrome P450 2C19 (Homo sapiens), sequence (P33261 whole entry, looked up): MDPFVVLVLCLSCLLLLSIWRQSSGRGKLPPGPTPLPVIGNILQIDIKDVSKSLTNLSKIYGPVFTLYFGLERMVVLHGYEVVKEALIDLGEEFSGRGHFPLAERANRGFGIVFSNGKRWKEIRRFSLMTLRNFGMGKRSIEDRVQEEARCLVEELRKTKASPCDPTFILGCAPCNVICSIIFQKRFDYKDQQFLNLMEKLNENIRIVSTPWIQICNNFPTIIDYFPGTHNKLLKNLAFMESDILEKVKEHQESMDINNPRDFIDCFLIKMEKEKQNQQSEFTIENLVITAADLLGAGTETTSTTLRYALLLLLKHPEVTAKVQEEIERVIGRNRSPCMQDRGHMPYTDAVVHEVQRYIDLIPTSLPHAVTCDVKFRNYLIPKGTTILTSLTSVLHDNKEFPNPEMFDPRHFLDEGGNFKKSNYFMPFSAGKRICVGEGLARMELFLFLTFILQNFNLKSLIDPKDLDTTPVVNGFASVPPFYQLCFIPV
# Procedure, shortened: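 Light output is proportional to CYP2C19 activity: proluciferin substrate is converted to luciferin, then detected by a luciferin detection reagent that also stops the 1 h, 37C NADPH-driven reaction. Ketoconazole serves as positive control.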
# [2] = target: Cytochrome P450 2C9 (Homo sapiens) (UniProt P11712); assay: Cytochrome P450 Family 2 Subfamily C Member 9 (CYP2C9) small molecule antagonists: luciferase reporter qHTS assay (AID 1671198); also: nearly all actives have a fitted effect of over 50% in size; also: potency is read from the fitted curve at half-maximal effect; as to activity change, negative = inhibition: series mostly up to about 120 µM
# Cytochrome P450 2C9 (Homo sapiens), sequence (P11712 whole entry, looked up): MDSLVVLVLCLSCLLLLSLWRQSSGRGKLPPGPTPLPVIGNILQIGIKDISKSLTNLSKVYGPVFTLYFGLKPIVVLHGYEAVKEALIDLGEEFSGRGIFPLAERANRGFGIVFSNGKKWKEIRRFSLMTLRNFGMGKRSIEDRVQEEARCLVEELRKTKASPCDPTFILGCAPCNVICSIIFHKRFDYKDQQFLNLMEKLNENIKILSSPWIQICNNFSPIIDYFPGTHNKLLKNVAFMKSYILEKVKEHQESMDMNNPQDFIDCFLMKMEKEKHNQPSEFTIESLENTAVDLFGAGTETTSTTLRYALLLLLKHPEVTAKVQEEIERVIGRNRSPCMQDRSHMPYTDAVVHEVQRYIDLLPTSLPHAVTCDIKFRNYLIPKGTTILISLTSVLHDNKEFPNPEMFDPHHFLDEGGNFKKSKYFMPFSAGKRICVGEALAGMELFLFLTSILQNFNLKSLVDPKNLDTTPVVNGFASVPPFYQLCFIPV
# Procedure, shortened: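 P450-Glo proluciferin substrate with CYP2C9 enzyme; 10 min RT preincubation, then NADPH regeneration 1 h at 37C; luciferin detection reagent 20 min RT, luminescence in relative luminescence units.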
# [3] = target: Voltage-gated inwardly rectifying potassium channel KCNH2 (Homo sapiens) (UniProt Q12809); assay: Human Ether-a-go-go-Related Gene (hERG) channel small molecule antagonists: fluorescence cell-based qHTS assay (AID 1671200);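 also: hERG-expressing U2OS cells given a thallium stimulus after FluxOR II dye loading; series mostly up to about 77 µM; nearly all actives have a fitted effect of over 50% in size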
# Voltage-gated inwardly rectifying potassium channel KCNH2 (Homo sapiens), sequence (Q12809 whole entry, looked up): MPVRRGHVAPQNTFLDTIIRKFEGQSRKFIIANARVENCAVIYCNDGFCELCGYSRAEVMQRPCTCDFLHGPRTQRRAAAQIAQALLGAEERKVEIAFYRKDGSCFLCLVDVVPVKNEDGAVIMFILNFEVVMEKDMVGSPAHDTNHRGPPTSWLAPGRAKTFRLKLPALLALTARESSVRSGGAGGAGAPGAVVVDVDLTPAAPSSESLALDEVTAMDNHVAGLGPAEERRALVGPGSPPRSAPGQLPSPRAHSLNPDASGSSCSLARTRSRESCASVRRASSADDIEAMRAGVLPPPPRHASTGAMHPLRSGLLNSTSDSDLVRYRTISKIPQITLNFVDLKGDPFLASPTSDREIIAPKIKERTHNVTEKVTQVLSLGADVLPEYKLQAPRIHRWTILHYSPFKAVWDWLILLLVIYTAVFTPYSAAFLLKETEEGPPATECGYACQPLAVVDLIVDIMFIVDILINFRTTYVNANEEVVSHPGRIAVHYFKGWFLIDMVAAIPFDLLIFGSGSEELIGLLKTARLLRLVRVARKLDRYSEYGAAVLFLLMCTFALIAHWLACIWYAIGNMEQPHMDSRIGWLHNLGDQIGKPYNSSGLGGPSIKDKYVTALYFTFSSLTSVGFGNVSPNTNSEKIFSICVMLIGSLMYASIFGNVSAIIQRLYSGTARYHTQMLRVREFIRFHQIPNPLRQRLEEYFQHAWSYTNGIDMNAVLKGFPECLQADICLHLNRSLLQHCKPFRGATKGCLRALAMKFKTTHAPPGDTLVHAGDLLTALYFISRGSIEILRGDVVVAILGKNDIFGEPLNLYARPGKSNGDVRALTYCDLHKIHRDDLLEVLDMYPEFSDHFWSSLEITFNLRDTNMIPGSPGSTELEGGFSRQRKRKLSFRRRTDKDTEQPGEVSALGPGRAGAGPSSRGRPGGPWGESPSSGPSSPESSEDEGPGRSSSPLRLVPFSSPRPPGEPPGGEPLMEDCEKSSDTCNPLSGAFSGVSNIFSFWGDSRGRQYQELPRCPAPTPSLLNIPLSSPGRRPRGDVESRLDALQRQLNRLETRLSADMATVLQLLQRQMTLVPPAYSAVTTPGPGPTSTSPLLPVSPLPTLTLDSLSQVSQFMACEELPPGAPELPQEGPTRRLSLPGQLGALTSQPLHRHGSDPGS
# Procedure, shortened: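 Channel function was assessed by thallium flux. Cells seeded the previous day and kept at 37 C took up FluxOR II dye over 1 h in the dark at room temperature, then sat another 10 min before stimulation.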
# [4] = target: Cytochrome P450 3A4 (Homo sapiens) (UniProt P08684); assay: Cytochrome P450 Family 3 Subfamily A Member 4 (CYP3A4) small molecule antagonists: luciferase reporter qHTS assay (AID 1671201); also: nearly all actives have a fitted effect of over 50% in size; also: potency is read from the fitted curve at half-maximal effect; as to activity change, negative = inhibition: series mostly up to about 120 µM
# Cytochrome P450 3A4 (Homo sapiens), sequence (P08684 whole entry, looked up): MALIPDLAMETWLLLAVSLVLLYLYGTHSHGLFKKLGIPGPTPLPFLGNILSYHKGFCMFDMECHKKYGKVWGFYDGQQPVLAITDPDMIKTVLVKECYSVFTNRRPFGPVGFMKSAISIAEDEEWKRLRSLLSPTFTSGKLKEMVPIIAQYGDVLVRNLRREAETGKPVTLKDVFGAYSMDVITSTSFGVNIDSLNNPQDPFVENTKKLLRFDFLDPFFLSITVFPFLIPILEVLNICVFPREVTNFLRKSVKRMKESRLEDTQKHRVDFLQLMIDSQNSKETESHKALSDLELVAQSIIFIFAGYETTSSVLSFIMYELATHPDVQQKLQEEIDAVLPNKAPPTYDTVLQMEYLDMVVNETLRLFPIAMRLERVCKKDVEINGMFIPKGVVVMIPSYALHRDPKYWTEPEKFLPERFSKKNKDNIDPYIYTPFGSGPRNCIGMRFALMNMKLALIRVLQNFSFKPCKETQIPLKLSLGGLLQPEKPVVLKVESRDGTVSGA
# Procedure, shortened: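 Compounds in DMSO were pin-transferred onto CYP3A4 enzyme-substrate mix and held 10 min at room temperature. NADPH regenerating solution started the reaction for 1 h; luciferin detection reagent stopped it, and luminescence was read after 20 min.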
# [5] = target: Cytochrome P450 1A2 (Homo sapiens) (UniProt P05177); assay: Cytochrome P450 Family 1 Subfamily A Member 2 (CYP1A2) small molecule antagonists: luciferase reporter qHTS assay (AID 1671199); also: nearly all actives have a fitted effect of over 50% in size; also: potency is read from the fitted curve at half-maximal effect; as to activity change, negative = inhibition: series mostly up to about 120 µM
# Cytochrome P450 1A2 (Homo sapiens), sequence (P05177 whole entry, looked up): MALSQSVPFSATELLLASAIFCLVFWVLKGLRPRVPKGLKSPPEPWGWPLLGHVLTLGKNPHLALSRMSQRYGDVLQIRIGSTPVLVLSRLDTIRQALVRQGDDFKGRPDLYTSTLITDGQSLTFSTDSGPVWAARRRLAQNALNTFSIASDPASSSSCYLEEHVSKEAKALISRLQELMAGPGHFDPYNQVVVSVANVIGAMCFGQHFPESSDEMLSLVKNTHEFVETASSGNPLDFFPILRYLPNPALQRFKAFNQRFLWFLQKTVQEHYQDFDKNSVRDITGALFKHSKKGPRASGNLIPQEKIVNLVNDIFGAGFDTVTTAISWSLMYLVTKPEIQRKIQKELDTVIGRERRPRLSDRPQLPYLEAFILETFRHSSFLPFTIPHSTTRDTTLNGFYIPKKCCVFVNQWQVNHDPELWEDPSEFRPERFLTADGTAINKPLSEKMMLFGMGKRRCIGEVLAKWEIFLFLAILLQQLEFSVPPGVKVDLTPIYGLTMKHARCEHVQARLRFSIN
# Procedure, shortened: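 Read-out is luminescence from luciferin detection reagent (20 min) proportional to CYP1A2 activity; compounds in DMSO preincubated 10 min with enzyme and proluciferin substrate, then NADPH regeneration solution, 1 h, room temperature.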
structure (smiles),measurement,setting,value
CC[C@H]1OC(=O)[C@H](C)[C@@H](O[C@H]2C[C@@](C)(OC)[C@@H](O)[C@H](C)O2)[C@H](C)[C@@H](O[C@@H]2O[C@H](C)C[C@H](N(C)C)[C@H]2O)[C@](C)(OC)C[C@@H](C)C(=O)[C@H](C)[C@@H](O)[C@]1(C)O,Potency,[1],63.8 µM (active)
same,Potency,[2],inactive
same,Potency,[3],inactive
NC(=O)Cc1cccc2ccccc12,Potency,[1],inactive
same,Potency,[2],inactive
same,Potency,[3],inactive
same,Potency,[4],inactive
CO[Si](C)(OC)c1ccccc1,Potency,[1],7.1 µM (active)
same,Potency,[2],35.6 µM (active)
same,Potency,[3],inactive
same,Potency,[4],25.2 µM (active)
CN(C)CCCN(C)CCCN(C)C,Potency,[1],inactive
same,Potency,[2],inactive
same,Potency,[3],inactive
same,Potency,[4],inactive
Cc1nc2ccc(CN(C)c3ccc(C(=O)N[C@@H](CCC(=O)O)C(=O)O)s3)cc2c(=O)[nH]1,Potency,[1],inactive
same,Potency,[2],inactive
same,Potency,[3],inactive
same,Potency,[4],inactive
Cc1cc(C)c(N=Nc2c(O)c(S(=O)(=O)O)cc3cc(S(=O)(=O)O)ccc23)cc1C,"activity change, negative = inhibition",[1],9.38% [at 10.5 µM]
same,"activity change, negative = inhibition",[2],1.8% [at 10.5 µM]
same,"activity change, negative = inhibition",[3],-0.475% [at 6.97 µM]
same,"activity change, negative = inhibition",[4],1.68% [at 10.5 µM]
Cc1ccccc1N=C(N)N=C(N)N,Potency,[1],inactive
same,Potency,[2],inactive
same,Potency,[3],inactive
same,Potency,[4],inactive
Cc1cccc(C)c1NC(=O)CC12CCCN1CCC2,Potency,[1],inactive
same,Potency,[2],inactive
same,Potency,[5],inactive
same,Potency,[4],inactive
O=C1c2ccccc2C(=O)c2cc(O)ccc21,Potency,[1],22.5 µM (active)
same,Potency,[2],25.2 µM (active)
same,Potency,[3],inactive
CN(C)C(=O)Oc1cccc([N+](C)(C)C)c1,Potency,[1],inactive
same,Potency,[2],inactive
same,Potency,[3],inactive
same,Potency,[4],inactive
CCCCCCC#CC(=O)OC,Potency,[1],inactive
same,Potency,[2],inactive
same,Potency,[3],inactive
CC(C)(C)C(=O)c1ccccc1,Potency,[1],inactive
same,Potency,[2],inactive
same,Potency,[3],inactive
same,Potency,[4],inactive
CC/C=C\CCOC(C)OCC (stereo not given),Potency,[1],inactive
same,Potency,[2],inactive
same,Potency,[3],inactive
same,Potency,[4],inactive
CCCO[Si](OCCC)(OCCC)OCCC,Potency,[1],inactive
same,Potency,[2],inactive
same,Potency,[3],inactive
same,Potency,[4],inactive
O=CN(CCO)CCO,Potency,[1],inactive
same,Potency,[2],inactive
same,Potency,[3],inactive
same,Potency,[4],inactive
O=C(CO)[C@@H](O)[C@H](O)[C@H](O)CO,Potency,[1],inactive
same,Potency,[2],inactive
same,Potency,[3],inactive
same,Potency,[4],inactive
OCCCCCO,Potency,[1],inactive
same,Potency,[2],inactive
same,Potency,[3],inactive
same,Potency,[4],inactive
C[N+](C)(C)CCCCCCCCCC[N+](C)(C)C,Potency,[1],inactive
same,Potency,[2],inactive
same,Potency,[3],inactive
same,Potency,[4],inactive
C=CCCCCCCCCC(=O)OCC,Potency,[1],inactive
same,Potency,[2],inactive
same,Potency,[3],inactive
same,Potency,[4],inactive
C[N+]12CCC(CC1)C(OC(=O)C(O)(c1ccccc1)c1ccccc1)C2 (stereo not given),Potency,[1],inactive
same,Potency,[2],inactive
same,Potency,[3],inactive
same,Potency,[4],inactive
CCCc1ncc(C[n+]2ccccc2C)c(N)n1,Potency,[1],inactive
same,Potency,[2],inactive
same,Potency,[3],inactive
same,Potency,[4],inactive
CCCC(C)C(=O)OCC (stereo not given),Potency,[1],inactive
same,Potency,[2],inactive
same,Potency,[3],inactive
same,Potency,[4],inactive
CC(CO)(CO)[N+](=O)[O-],Potency,[1],inactive
same,Potency,[2],inactive
same,Potency,[3],inactive
same,Potency,[4],inactive
Clc1cc(Cl)c(Cl)nc1Cl,Potency,[1],inactive
same,Potency,[2],inactive
same,Potency,[3],inactive
same,Potency,[4],inactive
C=CN1CCCCCC1=O,Potency,[1],inactive
same,Potency,[2],inactive
same,Potency,[3],inactive
same,Potency,[4],inactive
O=C(c1ccccc1O)c1ccccc1O,Potency,[1],11.1 µM (active)
same,Potency,[2],62.6 µM (active)
same,Potency,[3],inactive
CCCCN(CCC(=O)OCC)C(C)=O,Potency,[1],35.6 µM (active)
same,Potency,[2],inactive
same,Potency,[3],inactive
same,Potency,[4],inactive
O=C(O)Cc1csc(-c2ccc(Cl)cc2)n1,Potency,[1],inactive
same,Potency,[2],inactive
same,Potency,[3],inactive
same,Potency,[4],inactive
Cc1ccc(-c2ncc(Cl)cc2-c2ccc(S(C)(=O)=O)cc2)cn1,Potency,[1],inactive
same,Potency,[2],17.4 µM (active)
same,Potency,[3],inactive
C=CCCC(=O)O,Potency,[1],inactive
same,Potency,[2],inactive
same,Potency,[3],inactive
same,Potency,[4],inactive
C[C@@H]1CCC[C@H](C)N1,Potency,[1],inactive
same,Potency,[2],inactive
same,Potency,[3],inactive
same,Potency,[4],inactive
c1ccc2sc(SN3CCOCC3)nc2c1,Potency,[1],17.4 µM (active)
same,Potency,[2],17.4 µM (active)
same,Potency,[3],inactive
NC(=O)N[C@@H](CCC(=O)O)C(=O)O,Potency,[1],inactive
same,Potency,[2],inactive
same,Potency,[3],inactive
same,Potency,[4],inactive
CC(C)(CCC(=O)O)C(=O)O,Potency,[1],inactive
same,Potency,[2],inactive
same,Potency,[5],28.6 µM (active)
same,Potency,[3],inactive
same,Potency,[4],inactive
CCCCCCCCCCCCSC,Potency,[1],inactive
same,Potency,[2],inactive
same,Potency,[3],inactive
same,Potency,[4],inactive
O=C(c1ccccc1)C1(O)CCCCC1,Potency,[1],11.2 µM (active)
same,Potency,[2],35.6 µM (active)
same,Potency,[3],inactive
same,Potency,[4],inactive
[O-][n+]1cccc(CO)c1,Potency,[1],inactive
same,Potency,[5],inactive
same,Potency,[3],inactive
same,Potency,[4],inactive
NS(=O)(=O)Cc1noc2ccccc12,Potency,[1],inactive
same,Potency,[5],inactive
same,Potency,[3],inactive
CC(=O)OCC(=O)[C@@]1(O)[C@H](C)C[C@H]2[C@@H]3CCC4=CC(=O)C=C[C@]4(C)[C@@]3(F)[C@@H](O)C[C@@]21C,Potency,[1],inactive
same,Potency,[5],inactive
same,Potency,[3],inactive
COc1cccc(OC)c1C(=O)N[C@@H]1C(=O)N2[C@@H]1SC(C)(C)[C@@H]2C(=O)O,Potency,[1],inactive
same,Potency,[5],inactive
same,Potency,[3],inactive
same,Potency,[4],inactive
CCC1C(=O)OCC1Cc1cncn1C (stereo not given),Potency,[1],inactive
same,Potency,[5],inactive
same,Potency,[3],inactive
same,Potency,[4],11 µM (active)
CCN(CC#N)c1cccc(C)c1,Potency,[1],71 µM (active)
same,Potency,[5],28.3 µM (active)
same,Potency,[3],inactive
same,Potency,[4],inactive
COc1ccc2cc1Oc1cc3c(cc1OC)CC[N+](C)(C)[C@H]3Cc1ccc(cc1)Oc1c(OC)c(OC)cc3c1[C@@H](C2)[N+](C)(C)CC3,Potency,[1],inactive
same,Potency,[5],inactive
same,Potency,[3],inactive
same,Potency,[4],inactive
